Source: PubChem (National Center for Advancing Translational Sciences (NCATS))
This is a sample that favours compounds with a hit; in the whole collection about 1.2% have one here.
PTAP TSG101 blk: blocks PTAP/TSG101 interaction to inhibit HIV-1 budding; Potency, µM (series often up to 115 µM), hits mostly inhibitors; 340,000 tested, under 10 active; Fluorescence polarization, FITC-PTAP peptide / Tsg101 binding; AID 493005; Q99816; active = well fitted inhibition curve with a large enough effect in the main read-out, with a control signal flat, not every such curve was filed as active; inconclusive = small, poorly fitted or top-dose-only effect, or effect the other way, or a change in a side signal; inactive = no such curve, though single readings can be large or run the other way
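Fluorescence anisotropy tracks displacement of a FITC-tagged PTAP peptide (50 nM) from the Tsg101 binding domain (10 uM), following a 20 min room-temperature incubation at pH 7.5.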
BRCA1 expr act: increases BRCA1 expression; MCF7-BRCA1-FFLuc reporter, luminescence, 48 h; response scale: scaled: vehicle 0%, 10 µM genistein 100%; Potency, µM (highest dose often 46.1 µM), most hits filed as activators; 380,000 tested, 1.1% active; note: nearly all actives have a fitted effect of over 80% in size
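Quantitative HTS in MCF7 cells stably reporting BRCA1 expression via firefly luciferase. Compound treatment lasts 48 h at 37 °C in phenol-red free MEM. Activation is expressed relative to genistein at 10 microM and DMSO.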
Anesthetic bind: candidate novel general anesthetic via apoferritin binding | 350,000 tested, 0.074% active | AID 485281 | P02791 | Potency, µM (highest dose often 77.5 µM), actives largely listed as inhibitors | apoferritin/1-aminoanthracene competitive binding, fluorescence; note: nearly all actives have a fitted effect of over 20% in size
Target sequence (P02791 2-175 limits assumed): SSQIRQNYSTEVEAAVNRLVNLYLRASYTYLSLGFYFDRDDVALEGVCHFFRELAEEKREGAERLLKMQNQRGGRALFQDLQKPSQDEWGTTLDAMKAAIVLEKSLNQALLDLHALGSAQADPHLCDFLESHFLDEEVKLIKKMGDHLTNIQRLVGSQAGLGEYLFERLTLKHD
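Read-out: endpoint 1-AMA fluorescence, excitation 380 nm and emission 535 nm, after compounds sit 10 min at room temperature with 10 uM horse-spleen apoferritin in 50% saturated 1-AMA/PBS. Values come from four-parameter Hill fits.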
ASM inhibitor: inhibitors of human secretory acid sphingomyelinase | P17405 | placental ASM, HMU-PC fluorogenic substrate, 60 min | Potency, µM (highest dose often 57.5 µM), hits mostly inhibitors | 340,000 tested, 0.006% active | AID 504937
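HMU-PC0 cleavage (9 uM final) by human placental ASM, 60 min at 37 °C following 10 min compound exposure at RT; stopped at pH 10, fluorescence Ex 386/Em 447 nm.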
TSHR antag: human thyrotropin receptor antagonism; P16473; TSHR-expressing cells, TSH-stimulated cAMP HTRF, 2 h; stronger effect = lower value; activity change, negative = inhibition, % at 11.5 µM; 330,000 tested, 0.2% active; AID 504810;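 active = activity change below a set negative limit, meaning inhibition stronger than a set level, cut at about -70% in these data; inconclusive = activity change between two set negative limits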
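Freshly harvested TSHR cells receive pin-tooled compound, then EC80 TSH at 4nM final. After 2 hours at 37 deg C, antibody in lysis buffer and cAMP-d2 are added; 30 minutes at ambient temperature precede the HTRF read.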
Hits are given with their value; - = inactive; ? = inconclusive; . = not tested or not shown; [ ] = remark or other dose. Unless noted, calls come from the whole dose curve; as a rule, active = well fitted curve in the direction sought with a large enough effect; inconclusive = small, poorly fitted or top-dose-only effect, or another doubt; inactive = no such curve, though single readings can be large; an effect the other way counts as inactive or inconclusive.

SMILES	PTAP TSG101 blk	BRCA1 expr act	Anesthetic bind	ASM inhibitor	TSHR antag
COc1ccc(-n2nc(C(=O)NCC(=O)N3CCCCCC3)c3ccccc3c2=O)c(OC)c1	-	11.2µM	-	-	-
COC(=O)c1ccc(NC(=O)c2nc(S(=O)(=O)Cc3ccccc3F)ncc2Cl)cc1	.	-	.	.	.
COc1ccc(CC(=O)NO)cc1OC	.	-	.	.	.
N/C(=N\OC(=O)c1cccc(F)c1)c1cccc([N+](=O)[O-])c1	-	13µM	-	-	-
Cn1c(COc2ccc(Cl)cc2)nnc1SCC(=O)NC1CC1	-	-	.	-	-
O=C(CC(SCCO)c1ccc2c(c1)OCO2)c1cccs1 (stereo not given)	-	10µM	-	-	-
COc1ccc(Cc2nc3ccc(C(=O)NCc4cccc(C)n4)cc3o2)cc1OC	.	-	.	.	.
CN(C)c1nc(=S)nc(NCc2ccccc2)[nH]1	-	-	-	-	-85
O=[N+]([O-])c1ccc2oc(/C=C/c3ccc(O)cc3)nc2c1	.	10µM	.	.	.
CC(=O)c1sc(NC(=O)c2ccccc2F)nc1-c1ccccc1	-	2µM	-	-	-
COc1ccccc1/C=N/Nc1nccnc1Cl	-	11µM	-	-	-
CC(C)N1CCC(=NNC(=O)c2cccs2)CC1	-	8.91µM	-	-	-
CCC(C)c1ccc(NC(=O)C2CC3CCC2C3)cc1 (stereo not given)	-	7.1µM	.	-	.
Nc1nc(-c2ccccc2)cs1	-	-	?	-	-
COc1ccc(NC(=O)C2Cc3ccccc3O/C2=N\O)cc1 (stereo not given)	-	10µM	-	-	-
CC(C)C1C(=O)N(S(C)(=O)=O)[C@H]2CCN(C(=O)/C=C/CN3CCCCC3)[C@@H]12 (stereo not given in full)	.	.	-	.	.
COc1ccccc1NC(=O)COc1ccccc1C(=O)c1cnn(-c2ccccc2)c1	-	13µM	-	-	-
Oc1ccc(/C=C/c2cc(O)cc(O)c2)cc1	-	12.6µM	-	-	-
COc1ccc(NC=O)c(C(=O)CCNC(C)=O)c1	.	.	-	.	.
O=C(Nc1sc(-c2ccccc2)cc1C(=O)O)c1ccccc1	-	11.2µM	-	-	-
O=C(NC1CCCC1)C1CC(c2ccc(F)cc2)=NO1 (stereo not given)	-	10µM	-	-	-
CN(C)C(=O)NC1CCCCCCC1	.	.	-	.	.
N=C(N)SCc1ccc(Cl)cc1Cl	-	-	-	-	-
C[C@@]12C=Cc3occc3C1CC[C@@]13C[C@@H](CCC12)[C@@](O)(CO)C3 (stereo not given in full)	.	.	-	.	.
CCCCCCCCCCCCCCCCOC[C@H](COP(=O)([O-])OCC[N+](C)(C)C)OC(=O)CCCCCCCC(=O)O	.	.	-	.	.
SMILES	PTAP TSG101 blk	BRCA1 expr act	Anesthetic bind	ASM inhibitor	TSHR antag
COCCn1c(C)cc(C(=O)COC(=O)c2ccccc2Br)c1C	-	-	-	-	-
Cc1ccc(C(=O)Nc2ccc3c(c2)nc(CCNC(=O)c2ccco2)n3C)cc1	-	7.1µM	-	-	-
C[C@H]1O[C@@H](n2cnc3c(N)ncnc32)C[C@@H]1OP(=O)(O)OP(=O)(O)OP(=O)(O)O	.	.	-	.	.
Clc1ccc(CSc2nnc3ccccn23)c(Cl)c1	-	10µM	-	-	-
CCOC(=O)c1cc2c(nc1NC(=S)NCc1ccccc1)CCCC2	-	4.5µM	-	-	-
O=C(NCCc1nc2ccccc2n1CCOc1cccc2ccccc12)C1CCCCC1	.	-	.	.	.
COc1ccc(Cc2nc3ccc(C(=O)N4CCCC4)cc3o2)cc1OC	-	-	-	-	-
Oc1ccc(/C=N/Nc2ccc(C(F)(F)F)cn2)cc1	-	6.31µM	-	-	-
Cc1ccc(NCc2ccccc2O)cc1	-	-	?	-	-
CCC(CC)C(=O)Nc1cccc(-c2cn3cccnc3n2)c1	.	.	-	.	.
Cc1nc([N+](=O)[O-])cn1CC(O)c1ccc2c(c1)OCO2 (stereo not given)	.	-	.	.	.
COc1ccc2cc(C[C@@H]3CC[C@@H](CO)O3)ccc2c1	-	2.8µM	.	-	-
COc1ccc2oc(C(=O)C3CC3)c(N)c2c1	-	6.31µM	-	-	-
COc1ccccc1NC(=O)NC1(C(=O)N2CCC(O)CC2)CCCCC1	-	-	-	-	-
